Measured values from article PMC5540273 (PLoS ONE, 2017).

Each molecule was assayed on T1, SNARK. Details: concentration: 1 μM, replicates: in singlicate; n = 1.
T1 construct: gene NUAK2
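Also: KINOMEscan kinase panel screen.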

| Compound | %Inh |
| --- | --- |
| Cc1ccc(F)c(C(=O)Nc2cccc(-c3nn4ccccc4c3-c3ccnc(Nc4cccc(F)c4)n3)c2)c1F [GSK361061] | 11% |
| Cl.Cl.NCC(NC(=O)c1cc(-c2ccccc2)c(-c2ccnc3[nH]ccc23)s1)c1ccccc1 (stereo not shown) [GSK1321561] | 50% |
| Cc1cccc(Nc2nc(N[C@H]3CCNC3)ncc2C(N)=O)c1.Cl [GSK2197149] | 34% |
| COc1cccc(C2=C(Nc3ccc(Cl)c(C(=O)O)c3)C(=O)NC2=O)c1 [SB-390769] | 100% |
| O=C(Nc1cccc(-c2nn3ccccc3c2-c2ccnc(Nc3cccc(F)c3)n2)c1)c1c(F)ccc(F)c1Cl [GSK357952] | 4% |
| COc1cccc(NC(=O)NC2CCN(c3ccnc(Nc4cc(OC)c(OC)c(OC)c4)n3)C2)c1 (stereo not shown) [GSK1379763] | 33% |
| O=c1[nH]cc(-c2ccc(N3CCOCC3)cc2)c2sc(-c3cn[nH]c3)cc12 [GSK2276055] | 15% |
| CC(C)(C)c1ccc2nccc(Nc3cccc(O)c3)c2c1 [GW856795] | 0% |
| COc1ccc(Nc2nccc(N3CCC(NC(=O)Nc4cccc(OC)c4)C3)n2)cc1 (stereo not shown) [GSK1379742] | 0% |
| CCS(=O)(=O)c1ccc(OC)c(Nc2nccc(-c3c(-c4cccc(NC(=O)c5c(F)cccc5F)c4)nn4ncccc34)n2)c1 [GSK326180] | 0% |
| CC(C)c1nc(-c2cccc(NS(=O)(=O)c3c(F)cccc3F)c2F)c(-c2ccnc(Nc3ccc(N4CCOCC4)nc3)n2)s1 [GSK2008607] | 29% |
| Fc1ccc(-c2ncn(C3CCNCC3)c2-c2ccnc(Oc3ccc(-c4ccccc4)cc3)n2)cc1 [SB-245391] | 16% |
| O=C(Nc1n[nH]c2cc(-c3ccoc3)ccc12)C1CC1 [SB-738481] | 25% |
| Nc1ncc(-c2cccnc2)c2scc(-c3ccc4c(c3)CCN4C(=O)Cc3ccccc3)c12 [GSK683281] | 4% |
| Nc1ncc(-c2ccc3nccc(-c4ccncc4)c3c2)cc1S(=O)(=O)N1CCOCC1 [GSK1627798] | 8% |
| C[C@@H]1CC[C@@H](C(=O)Nc2ccccc2)CN1c1cc(-c2ccc3c(N)n[nH]c3c2)nc(N)n1 [GSK2286062] | 11% |
| Cn1cc(-c2ccc3c(c2)CCN3C(=O)Cc2cccc(F)c2)c2c(N)ncnc21 [GSK2603358] | 10% |
| Cc1ccc(C(=O)N2CC[C@@H](O)C2)cc1-n1c(C)cc(OCc2ccc(F)cc2F)c(Br)c1=O | 0% |
| CN1CCN(Cc2cccc(-c3ccc4c(Nc5ccc(Oc6ccccc6)cc5)ccnc4c3)c2)CC1 [GW578342] | 0% |
| CN(C)S(=O)(=O)c1cc(-c2ccc3nccc(-c4cccc(S(N)(=O)=O)c4)c3c2)cnc1N [GSK1669921] | 22% |
| COc1cc(Nc2nccc(-c3c(-c4cccc(NC(=O)c5c(F)cccc5F)c4)nn4ncccc34)n2)cc(OC)c1OC [GSK327238] | 95.2% |
| COCCOCCOc1cc2ncc3c4ccc(C#N)cc4[nH]c3c2cc1OC | 83% |
| Cc1ccc(C(=O)Nc2ccc(Nc3ccnc4cc(-c5nccs5)ccc34)cc2O)cc1.Cl [GW494702] | 10% |
| CC(=O)N1CCN(c2ccc(Nc3nccc(-c4sc(C(C)C)nc4-c4cccc(NS(=O)(=O)c5cccc(Cl)c5)c4)n3)cn2)CC1 [GSK1660437] | 17% |
| COc1cccc(C(=O)Nc2cccc(Oc3ccc4nc(NC(=O)C5CC5)cn4n3)c2)c1 | 5% |
| Cc1cccc(NC(=O)Nc2ccc(Oc3ncnc4ccn(C)c34)cc2)c1 | 0% |
| Cc1ccc(S(=O)(=O)Nc2ccc(Nc3nccc(Nc4cccc5[nH]ncc45)n3)cc2)cc1 [GSK581271] | 0% |
| O=C(Nc1ccccc1F)NC1CCN(c2ccnc(Nc3ccc(F)cc3)n2)CC1 [GSK1379800] | 0% |
| Nc1n[nH]c2cnc(-c3ccccc3)cc12 [SB-642124] | 60% |
| c1ccc(-c2n[nH]cc2Nc2ccnc3ccccc23)nc1 [GW694077] | 27% |

What follows are molecules tested on SNRK. Details: concentration: 1 μM, replicates: in singlicate; n = 1.

| Compound | %Inh |
| --- | --- |
| CN(c1ccc(NC(=O)Nc2cc(C(F)(F)F)ccc2F)cc1)c1ccnc(Nc2ccc(S(N)(=O)=O)cc2)n1 [GW809893] | 5% |
| Nc1ncnc2c1nc(-c1ccccc1)n2-c1ccccc1 [SKF-97293] | 18% |
| CN1CCN(CCCNc2nccc(-c3c(-c4ccc(F)cc4)nn4cc(C(F)(F)F)ccc34)n2)CC1 [GW621581] | 0% |
| O=C(Nc1cccc(-c2nn3ccccc3c2-c2ccnc(Nc3cccc(C(F)(F)F)c3)n2)c1)c1c(F)cccc1F [GSK292658] | 15% |
| COc1cc(Nc2nccc(N3CCC(NC(=O)Nc4cccc(C(C)=O)c4)C3)n2)cc(OC)c1OC (stereo not shown) [GSK1379753] | 0% |
| Cl.Cl.NCC(C(=O)Nc1cc(Br)c(-c2ccnc3[nH]ccc23)s1)c1ccccc1 (stereo not shown) [GSK1269851] | 0% |
| COc1ccc(Nc2nccc(NCCNC(=O)c3cc4ccccc4s3)n2)cc1 [GSK1379896] | 2% |
| Cc1ccc(F)c(C(=O)Nc2cccc(-c3nn4ccccc4c3-c3ccnc(Nc4cccc(F)c4)n3)c2)c1F [GSK361061] | 0% |
| Cl.Cl.NCC(NC(=O)c1cc(-c2ccccc2)c(-c2ccnc3[nH]ccc23)s1)c1ccccc1 (stereo not shown) [GSK1321561] | 0% |
| Cc1cccc(Nc2nc(N[C@H]3CCNC3)ncc2C(N)=O)c1.Cl [GSK2197149] | 0% |
| COc1cccc(C2=C(Nc3ccc(Cl)c(C(=O)O)c3)C(=O)NC2=O)c1 [SB-390769] | 100% |
| O=C(Nc1cccc(-c2nn3ccccc3c2-c2ccnc(Nc3cccc(F)c3)n2)c1)c1c(F)ccc(F)c1Cl [GSK357952] | 17% |
| COc1cccc(NC(=O)NC2CCN(c3ccnc(Nc4cc(OC)c(OC)c(OC)c4)n3)C2)c1 (stereo not shown) [GSK1379763] | 0% |
| O=c1[nH]cc(-c2ccc(N3CCOCC3)cc2)c2sc(-c3cn[nH]c3)cc12 [GSK2276055] | 0% |
| CC(C)(C)c1ccc2nccc(Nc3cccc(O)c3)c2c1 [GW856795] | 0% |
| COc1ccc(Nc2nccc(N3CCC(NC(=O)Nc4cccc(OC)c4)C3)n2)cc1 (stereo not shown) [GSK1379742] | 0% |
| CCS(=O)(=O)c1ccc(OC)c(Nc2nccc(-c3c(-c4cccc(NC(=O)c5c(F)cccc5F)c4)nn4ncccc34)n2)c1 [GSK326180] | 0% |
| CC(C)c1nc(-c2cccc(NS(=O)(=O)c3c(F)cccc3F)c2F)c(-c2ccnc(Nc3ccc(N4CCOCC4)nc3)n2)s1 [GSK2008607] | 0% |
| Fc1ccc(-c2ncn(C3CCNCC3)c2-c2ccnc(Oc3ccc(-c4ccccc4)cc3)n2)cc1 [SB-245391] | 23% |

| Compound | %Inh |
| --- | --- |
| O=C(Nc1n[nH]c2cc(-c3ccoc3)ccc12)C1CC1 [SB-738481] | 0% |
| Nc1ncc(-c2cccnc2)c2scc(-c3ccc4c(c3)CCN4C(=O)Cc3ccccc3)c12 [GSK683281] | 1% |
| Nc1ncc(-c2ccc3nccc(-c4ccncc4)c3c2)cc1S(=O)(=O)N1CCOCC1 [GSK1627798] | 0% |
| C[C@@H]1CC[C@@H](C(=O)Nc2ccccc2)CN1c1cc(-c2ccc3c(N)n[nH]c3c2)nc(N)n1 [GSK2286062] | 0% |
| Cn1cc(-c2ccc3c(c2)CCN3C(=O)Cc2cccc(F)c2)c2c(N)ncnc21 [GSK2603358] | 0% |
| Cc1ccc(C(=O)N2CC[C@@H](O)C2)cc1-n1c(C)cc(OCc2ccc(F)cc2F)c(Br)c1=O | 0% |
| CN1CCN(Cc2cccc(-c3ccc4c(Nc5ccc(Oc6ccccc6)cc5)ccnc4c3)c2)CC1 [GW578342] | 0% |
| CN(C)S(=O)(=O)c1cc(-c2ccc3nccc(-c4cccc(S(N)(=O)=O)c4)c3c2)cnc1N [GSK1669921] | 12% |
| COc1cc(Nc2nccc(-c3c(-c4cccc(NC(=O)c5c(F)cccc5F)c4)nn4ncccc34)n2)cc(OC)c1OC [GSK327238] | 0% |
| COCCOCCOc1cc2ncc3c4ccc(C#N)cc4[nH]c3c2cc1OC | 17% |
| Cc1ccc(C(=O)Nc2ccc(Nc3ccnc4cc(-c5nccs5)ccc34)cc2O)cc1.Cl [GW494702] | 0% |
| CC(=O)N1CCN(c2ccc(Nc3nccc(-c4sc(C(C)C)nc4-c4cccc(NS(=O)(=O)c5cccc(Cl)c5)c4)n3)cn2)CC1 [GSK1660437] | 0% |
| COc1cccc(C(=O)Nc2cccc(Oc3ccc4nc(NC(=O)C5CC5)cn4n3)c2)c1 | 8% |
| Cc1cccc(NC(=O)Nc2ccc(Oc3ncnc4ccn(C)c34)cc2)c1 | 0% |
| Cc1ccc(S(=O)(=O)Nc2ccc(Nc3nccc(Nc4cccc5[nH]ncc45)n3)cc2)cc1 [GSK581271] | 0% |
| O=C(Nc1ccccc1F)NC1CCN(c2ccnc(Nc3ccc(F)cc3)n2)CC1 [GSK1379800] | 0% |
| Nc1n[nH]c2cnc(-c3ccccc3)cc12 [SB-642124] | 0% |
| c1ccc(-c2n[nH]cc2Nc2ccnc3ccccc23)nc1 [GW694077] | 0% |
